FLuc modulator = qHTS profiling assay for firefly luciferase inhibitor/activator using purifed enzyme and Km concentrations of substrates (counterscreen for miR-21 project) | purified FLuc, Km substrates, luminescence inhibition | 6.9% of 360,000 active | Potency, µM (top dose mostly 57.5 µM), without a hit: at the highest dose activity change, negative = inhibition, usual class: inhibitors | AID 588342, 2011 | Luciferin 4-monooxygenase (Photinus pyralis), P08659;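 also: plate controls were vehicle for no effect and reference inhibitor for full effect; nearly all actives have a fitted effect of over 55% in size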
Target sequence (P08659 whole entry, looked up): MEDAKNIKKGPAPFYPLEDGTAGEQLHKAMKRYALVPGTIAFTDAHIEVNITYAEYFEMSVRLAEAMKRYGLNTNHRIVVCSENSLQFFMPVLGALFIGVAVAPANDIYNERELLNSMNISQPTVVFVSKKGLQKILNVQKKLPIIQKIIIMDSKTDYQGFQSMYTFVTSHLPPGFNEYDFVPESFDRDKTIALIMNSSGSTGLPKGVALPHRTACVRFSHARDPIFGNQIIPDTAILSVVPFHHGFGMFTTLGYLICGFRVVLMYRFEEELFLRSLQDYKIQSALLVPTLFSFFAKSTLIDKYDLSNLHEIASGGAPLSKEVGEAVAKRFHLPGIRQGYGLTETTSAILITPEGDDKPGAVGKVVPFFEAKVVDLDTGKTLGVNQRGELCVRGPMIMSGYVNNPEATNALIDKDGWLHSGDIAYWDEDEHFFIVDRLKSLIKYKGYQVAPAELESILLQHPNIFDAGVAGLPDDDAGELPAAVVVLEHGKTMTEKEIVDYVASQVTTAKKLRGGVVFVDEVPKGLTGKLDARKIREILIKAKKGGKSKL
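Purified P. pyralis luciferase (10nM final) with 10uM D-luciferin and 10uM ATP (Km levels) in 50mM Tris acetate pH 7.5, 10mM Mg acetate, 0.01% Tween-20, 0.05% BSA; qHTS 6-point titration, ~60 µM downward; luminescence read.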
Luc counter = Counterscreen for Luciferase (Kinase-Glo TM) Inhibition; Luciferin 4-monooxygenase (Photuris pensylvanica), Q27757; Kinase-Glo luciferase, ATP luminescence, 8 min; Potency, µM (highest dose often 38.3 µM), inactives show top-dose activity change, negative = inhibition, most hits filed as inhibitors; 0.28% of 200,000 active; AID 1379, 2008; also: % is scaled to controls: 0 for no effect and ±100 for the full control effect; nearly all actives have a fitted effect of over 60% in size
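Kinase-Glo luciferase light output from ATP and luciferin was measured with 10 uM ATP, within the enzyme's linear range. Buffer: 50 mM imidazole pH 7.2, 50 mM KCl, 7 mM MgCl2, 0.01% Tween 20, 0.05% BSA; luminescence read after 8 min at ambient temperature.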
Rab9 prom act = qHTS Assay for Rab9 Promoter Activators | 2.8% of 320,000 active | AID 485297, 2010 | Huh7 Rab9 promoter-luciferase reporter, luminescence, 24 h | Potency, µM (titrated, usually from 9.22 µM), inactives show at the top dose activation, negative = inhibition, hits mostly activators; also: % of control where 0% means no effect; nearly all actives have a fitted effect of over 60% in size
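Cells were plated at 1500 per well in reduced-serum medium with 10% FBS and left 2 h. Compound in DMSO was then added for 24 h at 37 °C. Reporter signal was read by luminescence after 10 min with luciferase detection reagent.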
SMN2 splice enh = qHTS Assay for Enhancers of SMN2 Splice Variant Expression; HEK293 SMN2-luciferase splicing reporter, luminescence, 30-36 h; Potency, µM (doses to about 46.1 µM), without a hit: at the top dose activity change, positive = activation, usual class: activators; 2.8% of 210,000 active; AID 1458, 2008; also: % of control where 0% means no effect; nearly all actives have a fitted effect of over 55% in size
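HEK293 cells carry an SMN2 […]–luciferase reporter in which exon 7 inclusion puts luciferase in frame. Cells were plated 10-12 h before compound addition, then incubated 30-36 h at 37C. ONE-Glo luminescence was read; sodium butyrate at 4.5 mM final served as control.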
ELG1 genotoxic = qHTS screen for small molecules that induce genotoxicity in human embryonic kidney (HEK293T) cells expressing luciferase-tagged ELG1 | HEK293T ELG1-luciferase reporter, luminescence, 16 h | Potency, µM (highest dose often 46 µM), without a hit: at the highest dose activity change, positive = activation, hits mostly activators | 1.3% of 330,000 active; also: % of control where 0% means no effect; nearly all actives have a fitted effect of over 60% in size
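Quantitative HTS format in 1536-well plates. HEK293T ELG1-luciferase reporter cells receive test compound and are incubated 16 hr at 37 °C, 5% CO2; ONE-Glo added, 30 min room temperature, then luminescence read.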
NPC1 promoter act = qHTS Assay for NPC1 Promoter Activators. Huh7 NPC1 promoter luciferase reporter, 24 h. Potency, µM (top dose mostly 9.22 µM), for the others: at the highest dose activation, actives largely listed as activators. 2.4% of 320,000 active; also: % of control where 0% means no effect; nearly all actives have a fitted effect of over 60% in size
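Luciferase expression driven by the NPC1 promoter was measured in stably transfected Huh7 cells after a 24 h compound incubation, using a luciferase reagent and a luminescence read.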
Numbers without * were called inactive; ? = inconclusive; · = not tested or not shown; [ ] = dose if it differs, or a comment. Hits are enriched below; roughly 7.5% of the tested compounds scored in any of these assays. Calls follow the shape of the dose curve; as a rule, active = well fitted curve in the direction sought with a large enough effect; inconclusive = small, poorly fitted or top-dose-only effect, or another doubt; inactive = no such curve, though single readings can be large; an effect the other way counts as inactive or inconclusive. Potency is read from the fitted curve at half-maximal effect.

SMILES	FLuc modulator	Luc counter	Rab9 prom act	SMN2 splice enh	ELG1 genotoxic	NPC1 promoter act
O=C(CCC(=O)N1CCc2ccccc2C1)NCCc1ccc(Cl)cc1	-3.0%	·	-2.3%	·	0.2%	0.4%
COc1ccc(OCC(=O)Nc2ccc(-c3nc4cc(C)c(C)cc4o3)cc2)cc1	·	·	·	0.562µM*	·	·
Cc1nc(SCC(=O)Nc2ccccc2Cl)c2c(C)c(C)sc2n1	0.7%	·	-1.7%	·	4.2%	0.7%
O=C(Nc1cccnc1)c1ccc(Cl)c(Cl)c1	?	·	3.9%	·	9.7%	-2.3%
NS(=O)(=O)c1cc(C(=O)N=Nc2c(O)[nH]c3ccccc23)ccc1Cl	6.01µM*	·	18.4%	·	4.3%	21.1%
COc1ccccc1-n1c(C)cc(/C=C2\C(=N)N3N=C(CC(=O)N4CCOCC4)SC3=NC2=O)c1C	23.9µM*	·	-1.6%	·	7.0%	4.2%
O=c1c(=NNc2ccccc2Cl)c(=O)c2ccccc12	0.0757µM*	6.31µM*	?	-14.7%	?	3.16µM*
NC(=O)C1CCN(c2oc(/C=C/c3ccccc3)nc2S(=O)(=O)c2ccccc2)CC1	-1.3%	·	-2.4%	·	1.2%	-3.2%
Cc1ccn2cc(-c3cccc(S(=O)(=O)N4CCCC4)c3)nc2c1	12µM*	·	9.4%	·	5.9%	14.3%
Clc1ccc2nc(-c3ccccc3)[nH]c2c1	·	11.2µM*	·	·	·	·
Cc1cc(NC(=O)NC(=O)c2ccccc2)no1	?	·	2.51µM*	·	14.6µM*	3.98µM*
CN1CCc2c(sc3c2C(=O)NC(c2cccc(OC(=O)c4cccs4)c2)N3)C1 (stereo unspecified)	16.9µM*	1.7%	3.2%	?	18.9%	0.9%
CCc1c(C)sc2nc3c(C(=O)N4CCOCC4)cc(C(=O)c4cc(F)ccc4O)cn3c(=O)c12	-9.3%	3.2%	-1.0%	-49.7%	-12.2%	-6.2%
Cc1ccc2nc(SCc3cccc([N+](=O)[O-])c3)nc(C)c2c1	-16.2%	-1.3%	2.2%	-8.8%	0.7%	0.1%
Cc1ccc(O)c(C(=O)/C=C/c2ccc3c(c2)OCCCO3)c1	5.36µM*	?	?	?	?	?
CCOC(=O)Cc1csc2nc(-c3ccccc3)nn12	-14.8%	·	0.2%	·	-0.2%	-2.6%
COc1ccc2c(CCNC(=O)Nc3ccccc3)c[nH]c2c1	0.1%	8.3%	4.2%	·	-1.4%	-10.3%
COc1ccc(C(=O)O)cc1S(=O)(=O)Nc1cccc(C(F)(F)F)c1	0.5%	2.7%	-6.4%	8.5%	-1.2%	-2.2%
COc1ccc(NC(=O)CC2C(=O)N(c3ccc(C)cc3)C(=O)N2C2CCCC2)cc1 (stereo unspecified)	-2.2%	·	·	·	·	·
O=C(Nc1nnc(C2CC2)s1)c1cc2ccccc2o1	13.5µM*	·	3.55µM*	·	?	2.82µM*
O=C(Nc1ccc(N2CCOCC2)c([N+](=O)[O-])c1)c1ccco1	16.9µM*	-0.3%	?	12.6µM*	7.1%	26.0%
COC(=O)CSc1nc2sc3c(c2c(=O)n1Cc1ccccc1)CCC(C(C)(C)C)C3 (stereo unspecified)	-0.6%	·	·	-9.3%	·	·
CCc1ccc(CNC(=O)CSCc2cnn(-c3ccccc3)c2-n2cccc2)cc1	-16.9%	·	·	-2.7%	·	·
COc1cccc(-c2ccnc3c(-c4ccccc4)c(C)nn23)c1	10.7µM*	·	·	?	·	·
O=C(CNC(=O)c1ccc(-c2ccccc2)cc1)OCc1ccc(Br)cc1	21.3µM*	7.6%	28.2%	3.55µM*	11.4%	16.2%
SMILES	FLuc modulator	Luc counter	Rab9 prom act	SMN2 splice enh	ELG1 genotoxic	NPC1 promoter act
Cc1ccc(C(=O)O)cc1NC(=O)c1nsc2ccccc12	?	·	·	18.0%	·	·
CCOC(=O)CNC(=O)Cn1cnc2c(oc3ccccc32)c1=O	-13.5%	·	2.4%	·	-0.8%[9.26 µM]	-1.4%
Cc1sc(NC(=O)CCCC(=O)O)c(C(N)=O)c1-c1ccccc1	0.757µM*	2.9%	3.8%	-0.9%	?	16.0%
O=C(O)c1cc(-c2ccc3ccccc3n2)nc2ccccc12	0.601µM*	·	2.82µM*	·	?	?
CC(C)Cc1cc(C(=O)NCc2cccs2)no1	15.1µM*	-3.7%	?	12.6µM*	16.4µM*	?
Nc1nc(-c2cccs2)c(CC(=O)O)s1	5.4%	-2.9%	-1.0%	1.2%	-0.9%	-7.7%
O=C1/C(=C/c2cccs2)N=C(c2cccs2)N1Nc1ccccc1	23.9µM*	0.8%	10.0%	-6.6%	2.4%	-3.0%
C=CCNC(=S)N1CCN(Cc2ccc3c(c2)OCO3)CC1	-4.1%	·	-5.8%	·	-0.9%	1.1%
O=C(Nc1ccc(Br)cc1)c1cc(-c2ccncc2)nc2ccccc12	·	·	·	·	-2.5%	·
COc1ccc(OCC(=O)Nc2cccc(OC)c2)cc1	-15.2%[2.3 µM]	-12.7%	-3.6%	·	?	1.9%
CC(=O)c1ccc(NC(=O)CN(C)S(=O)(=O)c2cccc3nsnc23)cc1	-2.5%	·	·	21.5%	·	·
O=C(CCCn1c2ccccc2c(=O)c2ccccc21)Nc1ccc(F)cc1Cl	-14.9%	·	·	-31.6%	·	·
CCc1ccccc1NC(=O)c1nn(-c2ccc(C)cc2)c(=O)c2c1c1ccccc1n2C	0.9%	·	·	2.9%	·	·
CC1(C)CC=C(O[Si](C)(c2ccccc2)c2ccccc2)CC1	·	1.3%	·	-5.5%	·	·
COCCCNC(=O)CSc1nc2cc3c(cc2c(=O)n1CCCCCC(=O)NCCc1ccc(OC)c(OC)c1)OCO3	-1.4%	·	·	·	·	·
Cc1ccc(CNc2ccc3c(c2)OCO3)c(C)c1	21.3µM*	-2.2%	·	5.3%	·	·
COc1ccc(OC)c(Nc2ncnc3c2cnn3-c2cccc(C)c2)c1	-17.9%	-1.3%	-10.2%	?	0.1%	-25.7%
Cc1ccc2oc(-c3ccc(C)c(NC(=O)c4ccc5c(c4)OCCO5)c3)nc2c1	-16.2%	·	·	1.7%	·	·
Cc1cc(Cl)c2oc(C(=O)N(C)Cc3ccon3)c(C)c2c1	13.5µM*	·	2.82µM*	·	18.3µM*	3.98µM*
COC(=O)c1ccc(/C=C2\N=C(SC)SC2=O)cc1	-6.5%	·	0.6%	·	0.1%	-0.1%
CCn1c(SCC(=O)Nc2ccc(N3CCOCC3)c(Cl)c2)nnc1-c1ccc(N)cc1	13.5µM*	1.0%	1.7%	-16.3%	2.5%	1.6%
Cc1ccc(NC(=O)C2CCN(S(=O)(=O)c3ccc4c(c3)C(C)(C)C(=O)N4C)CC2)c(C)c1	1.6%	·	0.9%	·	1.9%	0.0%

Screening data from PubChem BioAssay.
